Data from the supplement of paper PMC8699584.
Counter-ions that a name gives are not always drawn. ± gives the standard deviation of the averaged measurements.

What follows are compounds tested on Molm13 (assay: cell viability relative to DMSO control (bortezomib = 0%); higher = less growth inhibition). Conditions: 10 nM; 72 h.
Summary of the method: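 Cell viability was assessed by CellTiter-Glo luminescence. Acute myeloid leukemia cells were seeded at 1000 cells per well in 50 µL on a 384-well library of 679 compounds at a single 10 nM dose for 72 h. Per-plate linear regression set DMSO-treated cells at 100% and positive-control-treated cells at 0%.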
NCC(=O)Nc1ccc(-n2nc(C(F)(F)F)cc2-c2ccc3c(ccc4ccccc43)c2)cc1 gave a cell viability of 114 ± 8.5%. C=CC(=O)N1CCC(Oc2cc3c(Nc4ccc(Cl)c(Cl)c4F)ncnc3cc2OC)CC1 [Poziotinib (HM781-36B)] gave a cell viability of 111.4 ± 0.44%. Work on COc1cc2nccc(Oc3ccc(NC(=O)C4(C(=O)Nc5ccc(F)cc5)CC4)cc3)c2cc1OC yielded a cell viability of 29.6 ± 16%. Cc1ccc(NC(=O)c2ccc(CN3CCN(C)CC3)cc2)cc1Nc1nccc(-c2cccnc2)n1 [Imatinib (mesylate)] was tested, and the cell viability was 111 ± 16%. With Cc1ncc(-c2ccnc(Nc3ccc(S(C)(=O)=O)cc3)n2)n1C(C)C the cell viability was 102 ± 14%. Work on COC(=O)c1ccc2c(c1)NC(=O)/C2=C(\Nc1ccc(N(C)C(=O)CN2CCN(C)CC2)cc1)c1ccccc1 [Nintedanib (BIBF 1120)] yielded a cell viability of 83.62 ± 0.69%. Compound Nc1cc(C(F)(F)F)c(-c2cc(N3CCOCC3)nc(N3CCOCC3)n2)cn1 [BKM120 (NVP-BKM120, Buparlisib)] has a cell viability of 93.7 ± 4.8%. With COc1cc2ncnc(Oc3cccc(NC(=O)Nc4cc(C(C)(C)C(F)(F)F)on4)c3)c2cc1OC the cell viability was 115 ± 3.7%. Work on Cc1cncc2cccc(S(=O)(=O)N3CCCN(C(=O)CN)C[C@@H]3C)c12 [(S)-Glycyl-H-1152 (hydrochloride)] yielded a cell viability of 110 ± 9.1%. In the case of O=C(Nc1nc2ccc(NC(=O)C34CC5CC(CC(C5)C3)C4)cc2s1)c1ccccc1, the cell viability is reported as 117 ± 12%. Work on COc1cccc(-c2cc(=O)c3ccccc3o2)c1N yielded a cell viability of 105 ± 10%. Compound CC(C)[C@H](CO)Nc1nc(Nc2cccc(Cl)c2)c2ncn(C(C)C)c2n1 [Purvalanol A] has a cell viability of 102 ± 7.3%. Compound COc1cc2nccc(Oc3ccc(NC(=O)C4(C(=O)Nc5ccc(F)cc5)CC4)cc3)c2cc1OC [XL184(Cabozantinib malate)] has a cell viability of 15 ± 7.9%. For COc1cc2ncnc(Nc3cccc(Cl)c3F)c2cc1OC(=O)N1CCN(C)C[C@H]1C, the cell viability was 110 ± 8.6%. c1cc(-c2cnn3cc(-c4ccc(N5CCNCC5)cc4)cnc23)c2cccnc2c1 was tested, and the cell viability was 107 ± 1.7%. In the case of Cc1cccc(/C=N/Nc2cc(N3CCOCC3)n3nc(-c4ccncc4)cc3n2)c1, the cell viability is reported as 95.5 ± 11%. Compound N#CCC(C1CCCC1)n1cc(-c2ncnc3[nH]ccc23)cn1 (stereo not given) has a cell viability of 112 ± 15%. Cc1[nH]c(/C=C2\C(=O)Nc3ccccc32)c(C)c1CCC(=O)O [TSU-68 (SU6668, Orantinib)] gave a cell viability of 93.8 ± 2.3%. COc1ccc([C@@H]2OC[C@H]3[C@@H]2CO[C@@H]3c2ccc(O[C@@H]3O[C@H](CO)[C@@H](O)[C@H](O)[C@H]3O)c(OC)c2)cc1OC [Forsythin] was tested, and the cell viability was 123 ± 20%. With NC(=O)c1ncn([C@@H]2O[C@H](CO)[C@@H](O)[C@H]2O)c1N [AICAR (Acadesine)] the cell viability was 110 ± 7.6%. With Cc1c(CN2CCN(C(=O)[C@H](C)O)CC2)sc2c(N3CCOCC3)nc(-c3cnc(N)nc3)nc12 [Apitolisib (GDC-0980, RG7422)] the cell viability was 108 ± 2.2%. FC(F)(F)c1ccc(CNc2ccc(Cc3c[nH]c4ncc(Cl)cc34)cn2)cc1 was tested, and the cell viability was 112.2 ± 0.43%. Cc1cc(Nc2cc(N3CCN(C)CC3)nc(/C=C/c3ccccc3)n2)n[nH]1 was tested, and the cell viability was 89.6 ± 1.1%. N#Cc1cccc(-c2c[nH]c3ncnc(N4CCOCC4)c23)c1 gave a cell viability of 109 ± 23%. Work on NCCNS(=O)(=O)c1cccc2cnccc12 [H-9 (hydrochloride)] yielded a cell viability of 114 ± 24%. With C[C@@H]1O[C@@H](Oc2cc(O)c3c(=O)c(O[C@@H]4O[C@@H](C)[C@H](O)[C@@H](O)[C@H]4O)c(-c4ccc(O)cc4)oc3c2)[C@H](O)[C@H](O)[C@H]1O [Kaempferitrin] the cell viability was 114 ± 10%. Work on O=C(NOCC1CC1)c1cc(Br)c(F)c(F)c1Nc1ccc(I)cc1Cl yielded a cell viability of 110 ± 11%. Compound CN(C)Cc1cccc(N/C(=C2\C(=O)Nc3cc(C(N)=O)ccc32)c2ccccc2)c1 has a cell viability of 114 ± 4.6%. In the case of O=C(Nc1ccc(OC(F)(F)F)cc1)c1sccc1NCc1ccnc2ccccc12, the cell viability is reported as 111 ± 3.1%. In the case of O=C(NCCCNc1nc(Nc2cccc(NC(=O)N3CCCC3)c2)ncc1I)c1cccs1, the cell viability is reported as 95.7 ± 9.5%. For CCCCCN(CCCOC)C(=O)C(CCC(=O)O)NC(=O)c1ccc(Cl)c(Cl)c1 (stereo not given) [Loxiglumide], the cell viability was 85.9 ± 4.4%. For CC(=O)Nc1nc(C)c(-c2ccc(Cl)c(S(=O)(=O)NCCO)c2)s1, the cell viability was 104 ± 3.5%. For FC(F)(F)c1ccc(CNc2ccc(Cc3c[nH]c4ncc(Cl)cc34)cn2)cn1, the cell viability was 89.207 ± 0.064%. CCCCCCCCCCCCC/C=C/[C@H](O)[C@@H](N)CO [L-threo-Sphingosine C-18] gave a cell viability of 94 ± 9.1%. C[C@@H]1CN(C(=O)c2ccc(NC(=O)c3cc(O[C@H](C)c4c(Cl)ccc(F)c4Cl)c(N)nn3)cc2)C[C@H](C)N1 [Ensartinib] showed a cell viability of 127 ± 20%. Work on O=C(NCCO)c1cccc(-c2cc(Nc3ccc(OC(F)(F)F)cc3)ncn2)c1 yielded a cell viability of 98.72 ± 0.31%. For Oc1cccc(Nc2ncc(F)c(Nc3cccc(O)c3)n2)c1, the cell viability was 83 ± 15%. For CC(C)c1cnn2c(NCc3ccccc3)cc(NCCCCCCN)nc12, the cell viability was 105 ± 20%. With O=C(O)c1c[nH]c2c(ccc3ccccc32)c1=O the cell viability was 87 ± 11%. CC[C@@](C)(Nc1ccnc(-c2c[nH]c3ncccc23)n1)C(=O)NCC(F)(F)F [Decernotinib(VX-509)] was tested, and the cell viability was 98.6 ± 1.4%.
